Results reported in article PMC4336329 (PLoS ONE, 2015).
About 14,000 (4.5%) of roughly 310,000 compounds showed an effect of 50% or more. Effects have a minus sign here. Only a selection was taken, and strong results are over-represented in it overall.

biological target: human ether-à-go-go-related gene (hERG) potassium channel (human, UniProt Q12809); experiment: primary screen, population patch clamp on CHO cells stably expressing hERG; higher = less effect of the substance
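Further: peak tail current of the secondary pulse compared with the same well before compound.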

Chain of human ether-à-go-go-related gene (hERG) potassium channel (Q12809 whole entry, looked up): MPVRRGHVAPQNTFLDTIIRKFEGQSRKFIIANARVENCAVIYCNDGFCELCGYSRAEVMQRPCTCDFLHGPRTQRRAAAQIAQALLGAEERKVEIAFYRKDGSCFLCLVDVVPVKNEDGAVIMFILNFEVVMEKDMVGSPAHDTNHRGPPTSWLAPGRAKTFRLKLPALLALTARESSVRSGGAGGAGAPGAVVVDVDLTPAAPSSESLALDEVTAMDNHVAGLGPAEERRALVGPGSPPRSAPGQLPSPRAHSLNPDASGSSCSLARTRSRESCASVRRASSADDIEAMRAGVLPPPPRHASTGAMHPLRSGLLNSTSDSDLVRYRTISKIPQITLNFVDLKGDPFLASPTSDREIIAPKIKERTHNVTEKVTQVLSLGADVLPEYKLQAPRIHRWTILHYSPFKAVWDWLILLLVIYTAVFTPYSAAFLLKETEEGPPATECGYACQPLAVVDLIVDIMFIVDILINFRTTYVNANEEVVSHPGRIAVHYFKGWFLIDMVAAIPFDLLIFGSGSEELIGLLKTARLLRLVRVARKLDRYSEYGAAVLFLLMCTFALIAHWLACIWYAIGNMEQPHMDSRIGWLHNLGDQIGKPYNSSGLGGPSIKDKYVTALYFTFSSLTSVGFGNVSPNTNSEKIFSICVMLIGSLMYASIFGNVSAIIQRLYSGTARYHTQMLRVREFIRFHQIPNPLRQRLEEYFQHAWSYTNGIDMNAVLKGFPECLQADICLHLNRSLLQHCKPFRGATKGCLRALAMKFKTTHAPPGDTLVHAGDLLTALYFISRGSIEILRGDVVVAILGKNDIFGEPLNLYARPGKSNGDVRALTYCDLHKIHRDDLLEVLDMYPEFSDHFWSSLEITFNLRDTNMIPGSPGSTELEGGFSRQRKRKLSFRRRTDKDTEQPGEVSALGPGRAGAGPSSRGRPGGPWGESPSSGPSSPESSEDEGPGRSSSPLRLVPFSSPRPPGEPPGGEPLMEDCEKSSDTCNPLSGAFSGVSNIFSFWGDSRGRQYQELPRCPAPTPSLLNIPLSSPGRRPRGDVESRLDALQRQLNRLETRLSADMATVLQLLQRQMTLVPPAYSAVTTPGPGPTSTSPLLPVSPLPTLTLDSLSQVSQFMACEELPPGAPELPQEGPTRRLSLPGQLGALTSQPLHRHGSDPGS

SMILES | hERG current change (%, negative = inhibition) at 10uM [%]
Cc1cc(C(=O)Nc2ccccc2N2CCOCC2)c(C)o1 | -18.1
COC(=O)c1ccc(N2CCN(CC(=O)c3ccc(-c4ccccc4)cc3)CC2)c([N+](=O)[O-])c1 | 8.75
CCOC(=O)N1CC(=O)Nc2ccc(Br)cc2C1c1ccccc1 (stereo not drawn) | -24.4
CN(C)Cc1cc2ccccc2c2c1COC2 | -0.493
O=[N+]([O-])c1cccc(CN2CCN(c3cccc4[nH]ccc34)CC2)c1 | -7.67
Cc1cc(C)n(CC(=O)NNC(=O)COc2ccc(Cl)cc2Cl)n1 | 3.06
CCn1cc(C(=O)O)c(=O)c2cnc(N3CCN(C(=S)Nc4ccccc4)CC3)nc21 | 2.24
CCOC(=O)c1ccccc1NC(=O)c1ccccc1NS(C)(=O)=O | -0.0503
C=CCC(O)(CCN1CCCCC1)c1ccccc1.Cl (stereo not drawn) | -10.8
O=C(CC(Sc1n[nH]c(-c2ccccc2)n1)c1ccccc1)NCc1ccccc1 (stereo not drawn) | -16
O=C(CN1CCN(Cc2ccc(F)cc2)CC1)NCc1ccccc1 | -27.5
CCc1nc(N2CCN(C(=O)c3ccco3)CC2)c(C#N)c2c1COC(C)(C)C2 | -52.1
CCCCN(C)CCNC(=O)c1ccc2c(c1)NC(=O)C(N1CCCCC1)S2 (stereo not drawn) | 2.48
Cc1cccc(C)c1C(=NCCN(C)C)c1ccccc1.Cl | -41.3
NC(=O)CC1NC(=O)c2cc([N+](=O)[O-])cc(I)c2OCCC(C(N)=O)NC(=O)[C@@H]2CCCN2C1=O (stereo partly drawn) | 6.79
Cc1ccc(S(=O)(=O)N2CCOC23CCN(C(=O)c2cc(Cl)ccc2Cl)CC3)cc1 | -47.6
CCC(C)NC(=O)c1ccccc1NC(=O)/C(=C/c1ccc(OC)cc1)c1ccccc1 (stereo not drawn) | 3.99
Cc1nc(-c2ccccc2)sc1C1(C)CC(c2ccc(C#N)cc2)=NO1 (stereo not drawn) | -3.07
CCN(CC)c1ccc(CNc2nc3ccccc3n2C(C)C)cc1 | 1.88
O=[N+]([O-])c1ccc(O)c(-c2nn[nH]n2)c1 | 1.52
CC1(c2nnc(Cc3ccccc3)o2)CC(c2ccccc2)=NO1 (stereo not drawn) | -18
COc1ccc(CNC(=O)C(C)N2C(=O)NC(c3ccccc3)(c3ccccc3)C2=O)cc1 (stereo not drawn) | -86.5

SMILES | hERG current change (%, negative = inhibition) at 10uM [%]
COCCOC1CCN(C(=O)C2CCC(=O)N(Cc3cccc(F)c3)C2)CC1 (stereo not drawn) | 20.1
COC(CNC(=O)c1cccc2c1C(=O)N(Cc1cccnc1)C2)OC | -15.3
COC(C(=O)Nc1cccc([N+](=O)[O-])c1)c1ccccc1 (stereo not drawn) | 1.56
c1ccc(CSCc2cn3ccsc3n2)cc1 | -4.45
CN1CCN(C(=O)c2cc3nc(-c4ccccc4)cc(-c4ccccc4)n3n2)CC1 | -38.3
COC(=O)c1cc(-c2ccc(OC)c(OC)c2)c2c(=O)[nH]c(=O)n(C)c2n1 | 21.3
CCN(CC)CCN(CC(=O)N(C1CCCCC1)C1CCCCC1)C(=O)c1cccnc1.Cl.O | -71.9
O=C(Nc1cc(-c2nn(CC(=O)N3CCCCC3)c(=O)c3ccccc23)ccc1N1CCOCC1)c1ccc(Cl)cc1 | -52.6
CCCCn1c(=O)[nH]c(=O)c2c1nc(-c1ccc(-c3ccc(F)cc3)o1)n2C | -55
COCCNC(=O)C1CCN(C(=O)C2CC(=O)N(c3ccc(C)cc3)C2)CC1 (stereo not drawn) | 7.39
COc1ccc(OCC(=O)N2c3ccc(C)cc3C3CN(C)CCC32)cc1 (stereo not drawn) | -5.12
O=C1c2ccccc2C(=O)c2c1cccc2N1CCN(Cc2ccccc2)CC1 | -56.9
O=C(COC(=O)c1cccc(S(=O)(=O)N2CCOCC2)c1)Nc1ncc(Cl)cc1Cl | -13.4
CCOC(=O)c1sc(NC(=O)CSc2nnc(Cc3ccccc3)o2)c(C(=O)OCC)c1C | 9.46
O=C(COC(=O)c1cccc(-n2cnnn2)c1)c1ccc(F)cc1 | -0.561
N#Cc1ccsc1NC(=O)CN1CCN(Cc2ccccc2)CC1 | -66.4
COc1ccc(-c2nc(NC(=O)CSCCO)sc2C)cc1 | -4.57
O=c1[nH]c(=O)n(CCC2=CCCCC2)c(O)c1/C=N/Nc1ccccc1 | 14.8
CSc1ccc(/C=C(/NC(=O)c2ccccc2)C(=O)NCCCn2ccnc2)cc1 | -60.8
Cc1ccc(S(=O)(=O)N2CCCCC2)cc1NC(=O)CSc1ccc2c(c1)OCCO2 | -9.32
Cl.N=c1n(Cc2ccccc2)c2ccccc2n1CC(O)COc1ccccc1 (stereo not drawn) | -74.6
CCCCCN(C(=O)CCC(=O)OCC(=O)N(CC#N)c1ccccc1)c1c(N)n(CCCC)c(=O)[nH]c1=O | -0.196

SMILES | hERG current change (%, negative = inhibition) at 10uM [%]
Cc1cccc(N(C(=O)Cn2nnc3ccccc32)C(C(=O)NC(C)(C)C)c2ccsc2)c1C (stereo not drawn) | 19.7
CCN(Cc1ccncc1)Cc1ccc(Br)cc1.O=C(O)C(=O)O | -5.38
CSCC[C@H](NC(=O)N1CCn2c1nc1ccccc12)C(=O)NCc1ccco1 | -19.1
CCCCN1C(=O)NC(=O)C2(Cc3c(nc4ccccn4c3=O)N3CCc4ccccc4C32)C1=O (stereo not drawn) | -16.6
CC(=O)N(C)c1ccc(NC(=S)Nc2cccc3ccccc23)cc1 | 3.38
Cc1ccccc1C(=O)N1CCN=C1SCc1ccc([N+](=O)[O-])cc1 | -63.6
COC(=O)c1ccc(COC(=O)C2CCN(S(=O)(=O)c3c(Cl)cccc3Cl)CC2)o1 | -7.62
Cn1c2ccccc2c2cnn(CC(=O)N3CCCCC3)c(=O)c21 | -10.4
FC(F)Oc1ccc(-n2cc(-c3ccccc3)[n+]3c2CCCCC3)cc1.[Br-] | -55.6
Cc1ccccc1C1c2[nH]c3ccccc3c2CCN1C(=O)c1ccc(=O)n(C)n1 (stereo not drawn) | -10.6
O=S(=O)(NC1CCCCC1)c1cccc(-c2nnc(-c3ccccc3)o2)c1 | -36.4
CC1(C)Cc2c(cnn2-c2ccc(F)cc2)C(NC(=O)CCn2cncn2)C1 (stereo not drawn) | -69.1
Cc1ccc(Cn2ccsc2=NC(=O)COC(=O)C(C)C)cc1 | -15.3
CCN(CC)c1ccc(CNc2nc3ccccc3n2CCN2CCOCC2)cc1 | -79.5
CC1(OC(=O)C2CCCC2)C(=O)C=C2C=C(c3ccsc3)N(C3CC3)C=C2C1=O (stereo not drawn) | 16.5
COC(=O)c1cc(Br)c(=O)n(-c2ccc(F)cc2)c1 | -63.9
CCOc1ccc(N(CC(=O)NC(C(C)C)C(C)C)S(=O)(=O)c2ccc(OC)c(OC)c2)cc1 | 38
CC(C)(C)OC(=O)N1CCC[C@H]1c1nnc(SCc2c(Cl)cccc2Cl)o1 | -57.5
CCc1noc(C)c1C(=O)N1CCCC(CCC(=O)NCc2cccc(OC)c2)C1 (stereo not drawn) | 20.2
O=C(CN1CCN(S(=O)(=O)c2ccccc2)CC1)Nc1cccc(C(F)(F)F)c1 | -56.2
CC(=O)Nc1cc(-c2nn(CC(=O)N3CCCCC3)c(=O)c3ccccc23)ccc1N1CCOCC1 | 2.8
C=CCOc1ccc(Br)cc1CNCCO.Cl | 0.469

SMILES | hERG current change (%, negative = inhibition) at 10uM [%]
CCCCCn1c(=O)c(C(=O)Nc2ccccc2N)c(O)c2ccccc21 | 21.4
Cc1ccc(NC(=O)CN2CCCCCC2)cc1[N+](=O)[O-] | 23.1
Cc1ccc2c(c1)nnn2C1CCN(CC(=O)Nc2ccccc2N2CCOCC2)CC1 | -69.8
CN(C(=O)COC(=O)C12CC3CC(CC(C3)C1)C2)c1c(N)n(Cc2ccccc2)c(=O)[nH]c1=O | 7.54
CCOc1ccccc1NC(=O)NCc1ccco1 | 8.52
O=C(c1ccc(-c2ccccc2Cl)o1)N1CCN(c2ccccc2O)CC1 | 8.64
CCCc1nc(SCc2ccccn2)c2c(=O)n(C)c(=O)n(C)c2n1 | -59.1
CCOC(=O)C1CCCN(Cc2ccccc2OCC)C1 (stereo not drawn) | -2.92
CC(C(=O)OCC(=O)Nc1ccc2c(c1)OCO2)N1C(=O)c2ccccc2C1=O (stereo not drawn) | -12.4
Cc1cc(Br)cc(Cl)c1OCC(=O)N1CCN(C(=O)c2ccco2)CC1 | -63.3
O=C(O)CCC(=O)N1CCN(c2nc(-c3ccccc3)c3ccccc3n2)CC1 | 13.7
Clc1ccc(-c2nc(/C=N/N3CCOCC3)c3ccccn23)cc1 | -5.18
O=C(Oc1ccc(Br)cc1)c1cccnc1 | 4.3
Cc1cccnc1NC(=O)Nc1ccccc1 | 1.64
COc1cc([N+](=O)[O-])ccc1NC(=O)Nc1nc2c(s1)CCCC2 | 11.7
COCCCN(CC(=O)O)S(=O)(=O)c1cccc(Cl)c1 | 16.3
OC(COc1ccccc1)CN1CCCCCC1 (stereo not drawn) | -4.43
O=C(N/C(=C/c1cccc([N+](=O)[O-])c1)C(=O)N1CCCCCC1)c1ccco1 | -28.2
CC1(C)Oc2ccc3ccc(=O)oc3c2/C(=C/NCCO)C1=O | 5.11
O=C(NNC(=O)c1ccc(Cl)cc1Cl)c1ccncc1 | 17
COc1cc(NC(=O)C/C(C)=N/NC(=O)C2CCCCC2)c(OC)cc1Cl | 9.28
